As a reminder, the AC50 is the concentration giving half of the maximal activity seen.

The structures appear in SMILES notation. Records with an inconclusive call do not appear. Calls of active or inactive are those of the source. The calls were made as follows: active = hit-call score of the fitted dose curve at least 0.9, where 1 is the maximum; inconclusive = response in the unintended direction; inactive = score below 0.9.

Read-out in this test: ABC Transporter (ABCB1), ABCB1 (gene 5243)
Nature of the test: CLD_ABCB1_48hr: CellzDirect (CLD) Gene Expression Assay for ABC Transporter (ABCB1) at 48 hours (AID 2283695).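 As to AC50: potency for induction meaning increase of mRNA over DMSO vehicle.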 The method, then: CLD_48hr is a cell-based, multiplexed-readout assay that uses hepatocyte, a human liver primary cell, with measurements taken at 48 hours after chemical dosing in a 96-well plate.CLD_ABCB1_48hr is one of 16 assay component(s) measured or calculated from the CLD_48hr assay. It is designed to make measurements of mRNA induction, a form of inducible reporter, as detected with chemiluminescence signals by Quantitative Nuclease Protection Assay (qNPA) technology.Data from the assay component CLD_ABCB1_48hr was analyzed at the endpoint, CLD_ABCB1_48hr, in the positive analysis fitting direction relative to DMSO as the negative control and baseline of activity. Using a type of inducible reporter, gain-of-signal activity can be used to understand changes in the reporter gene as they relate to the gene ABCB1. Furthermore, this assay endpoint can be referred to as a primary readout. To generalize the intended target to other relatable targets, this assay endpoint is annotated to the transporter intended target family, where subfamily is ABC transporter.
Human hepatocyte cultures were treated daily for two consecutive days with fresh dosing solutions containing appropriate concentrations of the 320 ToxCast chemicals (chemical identities were blinded to CellzDirect and other ToxCast collaborators), vehicle control (0.2% DMSO), and positive control inducers as summarized in Table 1. Due to the large number of treatment groups and chemicals examined, the ToxCast chemicals were divided into two groups (spanning two independent cultures of hepatocytes from separate donor preparations (Hu778: ToxCast plates 1 and 2; Hu776: ToxCast plates 3 and 4). Each preparation of human hepatocyte cultures was treated with respective vehicle control, medium only control, set of six positive controls/reference chemicals for the five hepatic receptor pathways, and a subset of eight of the ToxCast chemicals (indoxacarb, pyrithiobac-sodium, norflurazon, cyhalofop-butyl, methomyl, thiram, acetochlor, and propiconazole). These replicate data, coupled with internal replicates designed within the blinded ToxCast chemical library, provided additional data to evaluate interindividual differences between hepatocyte preparations and their potential impact on chemical profiles.Cell morphology and integrity were evaluated using phase-contrast microscopy as an indicator of hepatocyte cell health (Tyson & Green, 1987). Cultures for each treatment group (i.e., media, vehicle [0.2% DMSO], positive control inducers [multiple concentrations], and the ToxCast chemicals [multiple concentrations]) were observed and cell morphology was assessed relative to vehicle control cultures at each harvest time point (0, 6, 24, or 48 h). […] Images were evaluated at the conclusion of the study to assess changes in cell integrity and account for the effects of chemical exposure on uncharacteristic changes in concentration-dependent gene expression profiles. The results from these determinations of apparent cytotoxicity were annotated (yes/no) alongside the corresponding qNPA data for reference.At the conclusion of each treatment period, hepatocyte cultures (96-well) were washed with 1 volume of HBSS, lysed by addition of 25 ul ArrayPlate lysis buffer (HTG, Tucson, AZ), and 70 ul/well of Denaturation Oil, denatured by incubation at 95C for 10 min, and frozen at approximately -70C until analysis by nuclease protection assay (qNPA) (Roberts et al., 2007). For qNPA analysis, cell lysates were thawed at 50C for approximately 30 min, qNPA probes were added, and samples were incubated at 95C for 10 min to begin the detection process by denaturing the target RNA, dissociating the duplexes and secondary structure hybridization. At the conclusion of the hybridization period, S1 nuclease reagent was added to each sample to digest all nonprotected nucleotides at 50C for 60-90 min. […]
Take `CC(C)(C)c1ccc(CSc2cnn(C(C)(C)C)c(=O)c2Cl)cc1`: the result was inactive.

For `COc1ccc(C(c2ccc(OC)cc2)C(Cl)(Cl)Cl)cc1`, the call was inactive.

In the case of `N#CC(CCc1ccc(Cl)cc1)(Cn1cncn1)c1ccccc1` (stereo not given), the call was inactive.

Take `COC(=O)C=C(C)OP(=O)(OC)OC`: the compound was called inactive.

On to `COC(=O)C(C)Oc1ccc(Oc2ccc(Cl)cc2Cl)cc1` (stereo not given), for which the outcome was inactive.

As to `CCOc1cc(Oc2ccc(C(F)(F)F)cc2Cl)ccc1[N+](=O)[O-]`, the compound was classed as inactive.

With `CC(C)C1(C)N=C(c2nc3ccccc3cc2C(=O)O)NC1=O` (stereo not given), the call was inactive.

As to `C=CCC1=C(C)[C@@H](OC(=O)[C@@H]2[C@@H](C=C(C)C)C2(C)C)CC1=O`, the outcome was inactive.

As to `C=CC1(C)OC(=O)N(c2cc(Cl)cc(Cl)c2)C1=O` (stereo not given), the result was inactive.

With `CCCCNC(=O)n1c(NC(=O)OC)nc2ccccc21`, the outcome was inactive.

For `COc1nc(NC(C)C)nc(NC(C)C)n1`, the call was inactive.

In the case of `CC(C)Oc1cc(-n2nc(C(C)(C)C)oc2=O)c(Cl)cc1Cl`, the call was inactive.

On to `C#CCOS(=O)OC1CCCCC1Oc1ccc(C(C)(C)C)cc1` (stereo not given), for which the call was inactive.

Regarding `CO/C=C(/C(=O)OC)c1ccccc1Oc1cc(Oc2ccccc2C#N)ncn1`, the AC50 is 30.2 µM (active).

As for `COc1nc(C)nc(NC(=O)NS(=O)(=O)c2ccccc2CCC(F)(F)F)n1`, the compound was classed as inactive.

Take `Cc1cc(Cl)ccc1OCC(=O)O`: the call was inactive.

In the case of `COc1cnc(OC)n2nc(NS(=O)(=O)c3c(OCC(F)F)cccc3C(F)(F)F)nc12`, the call was inactive.

Turning to `Cc1c(F)c(F)c(COC(=O)C2C(/C=C(\Cl)C(F)(F)F)C2(C)C)c(F)c1F` (stereo not given), the compound was called inactive.

Regarding `CCON=C(CC)C1=C(O)CC(c2c(C)cc(C)cc2C)CC1=O` (stereo not given), the compound was classed as inactive.

As to `CCCC1COC(Cn2cncn2)(c2ccc(Cl)cc2Cl)O1` (stereo not given), the compound was classed as inactive.

As for `N#Cc1cc(Br)c(O)c(Br)c1`, the result was inactive.

Take `COc1nc(C)nc(NC(=O)NS(=O)(=O)c2ccccc2Cl)n1`: the outcome was inactive.

In the case of `N#Cc1nn(-c2c(Cl)cc(C(F)(F)F)cc2Cl)c(N)c1S(=O)C(F)(F)F` (stereo not given), the AC50 is 4.65 µM (active).

Take `COC(=O)N(OC)c1ccccc1COc1ccn(-c2ccc(Cl)cc2)n1`: the compound was classed as inactive.

Regarding `C=CCC1=C(C)C(OC(=O)C2C(C=C(C)C)C2(C)C)CC1=O` (stereo not given), the compound was classed as inactive.

As to `CNC(=O)ON=CC(C)(C)SC`, the call was inactive.

Turning to `COP(=S)(OC)Oc1nc(Cl)c(Cl)cc1Cl`, the result was inactive.

Consider `Cc1ccc(-c2c(Cl)nc(C#N)n2S(=O)(=O)N(C)C)cc1`, for which the compound was classed as inactive.

Turning to `CCCCC(CC)COC(=O)c1ccccc1C(=O)OCC(CC)CCCC` (stereo not given), the compound was called inactive.

As for `CCCCOC(=O)c1ccccc1C(=O)OCCCC`, the compound was classed as inactive.

Turning to `O=C(O)COc1nc(Cl)c(Cl)cc1Cl`, the compound was called inactive.

As for `CCNc1nc(Cl)nc(NC(C)C)n1`, the result was inactive.

For the compound `CC1COC(Cn2cncn2)(c2ccc(Oc3ccc(Cl)cc3)cc2Cl)O1` (stereo not given), the call was inactive.

As for `CCc1nn(C)c(C(=O)NCc2ccc(C(C)(C)C)cc2)c1Cl`, the compound was called inactive.

As for `CCOC(=O)C(Cl)Cc1cc(-n2nc(C)n(C(F)F)c2=O)c(F)cc1Cl` (stereo not given), the call was inactive.

In the case of `CCCCNC(=O)OCC#CI`, the result was inactive.

Consider `Fc1ccc(Oc2ccnc3cc(Cl)cc(Cl)c23)cc1`, for which the result was inactive.

`COC(=O)c1ccccc1C(=O)OC`: the compound was classed as inactive.

In the case of `CS/C(C)=N/OC(=O)N(C)SN(C)C(=O)O/N=C(\C)SC`, the outcome was inactive.

Regarding `OC(c1ccc(Cl)cc1)(c1cncnc1)c1ccccc1Cl` (stereo not given), the AC50 is 17.2 µM (active).

The values are drawn from PubChem BioAssay (EPA / NIEHS).
